In PubChem BioAssay (NCATS):
Values joined by “and” are separate entries in the source; they are usually repeats but may differ in a detail not shown here. Equal values may be shown once. Inconclusive results are not listed. Some compounds were tested as several samples or in several runs, with calls that do not always agree. Active and inactive are the calls of the source. The call rests on the fitted dose curve; in most records, active means well fitted curve in the direction sought with a large enough effect; inconclusive means small, poorly fitted or top-dose-only effect, or another doubt; inactive means no such curve, though single readings can be large; an effect the other way counts as inactive or inconclusive.

What was measured:
HaCat [1] = experiment: Cytotoxic Profiling of Annotated Libraries Using Quantitative High-Throughput Screening (AID 1296008); details: Five cell lines viability, CellTiter-Glo ATP luminescence, 48-72 h; max response: stronger effect = lower value; further: nearly all actives have a fitted effect of over 60% in size
In short: (§1)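 Compounds were pin-transferred onto cells and incubated 48 or 72 hr at 37 degree Celsius, 95% humidity. CellTiter-Glo was added, plates sat 10 min at room temperature, then ATP-coupled luminescence was imaged as the viability read-out.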

KB-3-1 = experiment: as above; details: Five cell lines viability, CellTiter-Glo ATP luminescence, 48-72 h; max response: stronger effect = lower value
In short: as §1

NIH3T3 [2] = experiment: as above; details: Five cell lines viability, CellTiter-Glo ATP luminescence, 48-72 h; max response: stronger effect = lower value
In short: as §1

MCC-13 = experiment: qHTS assay to identify novel small-molecules to repurpose for Merkel cell carcinoma treatment (AID 1296009); details: MCC and control cell lines, CellTiter-Glo viability, 72 h; series mostly up to 46 µM; further: nearly all actives have a fitted effect of over 60% in size
In short: (§2)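 Cells exposed to NPC (8-point) and MIPE (11-point) compound dilutions for 72 hr at 37 degree celsius; viability read by CellTiter-Glo luminescence, normalized to no-cell and DMSO in-plate controls.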

MCC-26 = experiment: as above; details: MCC and control cell lines, CellTiter-Glo viability, 72 h; series mostly up to 46 µM
In short: as §2

MKL-1 = experiment: as above; details: MCC and control cell lines, CellTiter-Glo viability, 72 h; series mostly up to 46 µM
In short: as §2

MKL-2 = experiment: as above; details: MCC and control cell lines, CellTiter-Glo viability, 72 h; series mostly up to 46 µM
In short: as §2

UISO = experiment: as above; details: MCC and control cell lines, CellTiter-Glo viability, 72 h; series mostly up to 46 µM
In short: as §2

WaGa = experiment: as above; details: MCC and control cell lines, CellTiter-Glo viability, 72 h; series mostly up to 46 µM
In short: as §2

HACAT [3] = experiment: as above; details: MCC and control cell lines, CellTiter-Glo viability, 72 h
In short: as §2

HEK293T [4] = experiment: as above; details: MCC and control cell lines, CellTiter-Glo viability, 72 h
In short: as §2

NIH3T3 [5] = experiment: as above; details: MCC and control cell lines, CellTiter-Glo viability, 72 h
In short: as §2

C33A = experiment: Primary qHTS to identify gynecologic anti-cancer compounds using libraries of approved drugs and bioactive compounds (AID 1345084); details: Gynecologic cancer cell panel viability, ATPlite luminescence, 48 h; series mostly up to 57.5 µM; further: nearly all actives have a fitted effect of over 55% in size
In short: (§3)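 48 h compound exposure at 37 C, 5% CO2; five-point qHTS. ATPlite luminescence readout of cell ATP.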

CAOV3 = experiment: as above; details: Gynecologic cancer cell panel viability, ATPlite luminescence, 48 h; series mostly up to 57.5 µM
In short: as §3

CASKI = experiment: as above; details: Gynecologic cancer cell panel viability, ATPlite luminescence, 48 h; series mostly up to 57.5 µM
In short: as §3

Es-2 = experiment: as above; details: Gynecologic cancer cell panel viability, ATPlite luminescence, 48 h; series mostly up to 57.5 µM
In short: as §3

HeLa = experiment: as above; details: Gynecologic cancer cell panel viability, ATPlite luminescence, 48 h; series mostly up to 57.5 µM
In short: as §3

Hek293T [6] = experiment: as above; details: Gynecologic cancer cell panel viability, ATPlite luminescence, 48 h, control line for the selectivity index; series mostly up to 57.5 µM
In short: as §3

JEG-3 = experiment: as above; details: Gynecologic cancer cell panel viability, ATPlite luminescence, 48 h; series mostly up to 57.5 µM
In short: as §3

OV90 = experiment: as above; details: Gynecologic cancer cell panel viability, ATPlite luminescence, 48 h; series mostly up to 57.5 µM
In short: as §3

[7] = at 44.8 µM (top of the series) unless noted
On the % scale 0 is the no-effect control and ±100 the full control effect; potency means the concentration at half of the fitted maximal effect.

CCN1CCCC1CNC(=O)c1cc(S(N)(=O)=O)ccc1OC (stereo not given)
inactive: max response (HaCat [1]) 2.07% | outcome (KB-3-1) | max response (NIH3T3 [2]) -4.16% | Potency (MCC-13) | Potency (MCC-26) | Potency (MKL-1) | Potency (MKL-2) | Potency (UISO) | Potency (WaGa)

N[C@@H](C(=O)N[C@@H]1C(=O)N2C(C(=O)O)=C(Cl)CS[C@H]12)c1ccccc1
inactive: outcome (HaCat [1]) | max response (KB-3-1) 16.8% and 8.23% | outcome (NIH3T3 [2]) | outcome (HACAT [3]; at 9.27 µM (top of the series)) | outcome (HACAT [3]; at 44.8 µM (top of the series)) | outcome (HEK293T [4]; at 9.27 µM (top of the series)) | outcome (HEK293T [4]; at 44.8 µM (top of the series)) | Potency (MCC-13) | Potency (MCC-26) | Potency (MKL-1) | Potency (MKL-2) | outcome (NIH3T3 [5]; at 9.27 µM (top of the series)) | outcome (NIH3T3 [5]; at 44.8 µM (top of the series)) | Potency (UISO) | Potency (WaGa) | activity change, negative = cytotoxicity (C33A) 7.76% [at 11.6 µM] | activity change, negative = cytotoxicity (CAOV3) 16.8% [at 11.6 µM] | activity change, negative = cytotoxicity (CASKI) 2.82% [at 11.6 µM] | activity change, negative = cytotoxicity (Es-2) 3.68% [at 11.6 µM] | activity change, negative = cytotoxicity (HeLa) 2.57% [at 11.6 µM] | activity change, negative = cytotoxicity (Hek293T [6]) 4.98% [at 11.6 µM] | activity change, negative = cytotoxicity (JEG-3) 1.47% [at 11.6 µM] | activity change, negative = cytotoxicity (OV90) 0.914% [at 11.6 µM]

CNC1CCCN(c2c(F)cc3c(=O)c(C(=O)O)cn(C4CC4)c3c2OC)C1 (stereo not given)
inactive: max response (HaCat [1]) 0.986% and -11% | outcome (KB-3-1) | max response (NIH3T3 [2]) -6.02% | outcome (NIH3T3 [2]) | Potency (MCC-13) | Potency (MKL-1) | Potency (MKL-2) | outcome (NIH3T3 [5]; [7]) | Potency (UISO) | Potency (WaGa) | Potency (C33A) | Potency (CAOV3) | Potency (CASKI) | Potency (Es-2) | Potency (HeLa) | Potency (Hek293T [6]) | Potency (JEG-3) | Potency (OV90)

CCCCCCNC(=O)n1cc(F)c(=O)[nH]c1=O
inactive: max response (HaCat [1]) -37.7% | max response (KB-3-1) -8.63% and -17% | Potency (MCC-13) | Potency (MCC-26) | Potency (MKL-1) | Potency (MKL-2) | Potency (C33A) | Potency (CAOV3) | Potency (CASKI) | Potency (Hek293T [6]) | Potency (OV90)
active: Potency (NIH3T3 [2]) 1.5 µM and 3.72 µM

CN(C)c1ccc(C(=C2C=CC(=[N+](C)C)C=C2)c2ccc(N(C)C)cc2)cc1
active: Potency (HaCat [1]) 1.06 µM and 935 nM | Potency (KB-3-1) 7.31 µM and 93.5 nM | Potency (NIH3T3 [2]) 944 nM and 372 nM | Potency (MCC-13) 750 nM and 743 nM | Potency (MCC-26) 7.5 µM and 4.69 µM | Potency (MKL-1) 118 nM | Potency (MKL-2) 94.4 nM and 11.8 nM | Potency (UISO) 841 nM and 187 nM | Potency (WaGa) 596 nM and 296 nM | Potency (C33A) 10000 nM | Potency (CAOV3) 1410 nM | Potency (CASKI) 1120 nM | Potency (Es-2) 1780 nM | Potency (HeLa) 2000 nM | Potency (JEG-3) 14100 nM

COc1cc2ncnc(Nc3cccc(Cl)c3)c2cc1OC
inactive: max response (NIH3T3 [2]) -25% | Potency (MCC-13) | Potency (MCC-26) | Potency (MKL-1) | Potency (MKL-2) | Potency (C33A) | Potency (CASKI) | Potency (Es-2) | Potency (HeLa) | Potency (Hek293T [6]) | Potency (JEG-3) | Potency (OV90)
active: Potency (HaCat [1]) 16.6 nM and 1.46 µM | Potency (KB-3-1) 16.6 µM | Potency (NIH3T3 [2]) 2.09 µM

CCN(CC)CC#CCOC(=O)C(O)(c1ccccc1)C1CCCCC1 (stereo not given)
inactive: outcome (HaCat [1]) | max response (KB-3-1) 11.1% and 9.45% | outcome (NIH3T3 [2]) | outcome (HACAT [3]; [7]) | Potency (MCC-13) | Potency (MKL-1) | Potency (MKL-2) | outcome (NIH3T3 [5]; [7]) | Potency (UISO) | Potency (WaGa)

CCCOc1ccc(C(=O)OCCN(CC)CC)cc1N
inactive: max response (HaCat [1]) -1.58% and 2.22% | max response (KB-3-1) -2.47% and 5.78% | outcome (NIH3T3 [2]) | outcome (HEK293T [4]; [7]) | Potency (MCC-13) | Potency (MCC-26) | Potency (MKL-1) | Potency (MKL-2) | outcome (NIH3T3 [5]; [7]) | Potency (UISO) | Potency (WaGa) | Potency (C33A) | Potency (CAOV3) | Potency (CASKI) | Potency (Es-2) | Potency (Hek293T [6]) | Potency (JEG-3) | Potency (OV90)

COc1nc(N)nc2c1ncn2[C@@H]1O[C@H](CO)[C@@H](O)[C@@H]1O
inactive: outcome (HaCat [1]) | outcome (KB-3-1) | max response (NIH3T3 [2]) -9.88% and 4.97% | outcome (HACAT [3]; [7]) | outcome (HEK293T [4]; [7]) | Potency (MCC-13) | Potency (MCC-26) | Potency (MKL-1) | Potency (MKL-2) | Potency (UISO) | Potency (C33A) | Potency (CAOV3) | Potency (CASKI) | Potency (Es-2) | Potency (Hek293T [6]) | Potency (JEG-3) | Potency (OV90)
inactive and 18.7 µM (active): Potency (WaGa)

COc1cccc(N(C)C(=S)Oc2ccc3c(c2)CCCC3)n1
inactive: outcome (HaCat [1]) | max response (KB-3-1) -2.71% and 6.85% | max response (NIH3T3 [2]) 2.09% | outcome (HACAT [3]; [7]) | Potency (MCC-13) | Potency (MCC-26) | Potency (MKL-1) | Potency (MKL-2) | Potency (UISO) | Potency (WaGa) | Potency (C33A) | Potency (CAOV3) | Potency (CASKI) | Potency (Es-2) | Potency (Hek293T [6]) | Potency (JEG-3) | Potency (OV90)

Nc1nc(N)nc(-c2cc(Cl)ccc2Cl)n1
inactive: max response (HaCat [1]) -21.1% and 4.26% | max response (KB-3-1) -7.71% | max response (NIH3T3 [2]) -1.04% and -13.6% | Potency (MCC-13) | Potency (MCC-26) | Potency (MKL-1) | Potency (MKL-2) | Potency (UISO) | Potency (WaGa) | Potency (C33A) | Potency (CAOV3) | Potency (CASKI) | Potency (Es-2) | Potency (HeLa) | Potency (Hek293T [6]) | Potency (JEG-3) | Potency (OV90)

CCCCS(=N)(=O)CCC(N)C(=O)O (stereo not given)
inactive: outcome (HaCat [1]) | max response (KB-3-1) -5.13% | max response (NIH3T3 [2]) -0.0148% | outcome (HACAT [3]; [7]) | Potency (MCC-26) | Potency (MKL-1) | Potency (UISO) | Potency (WaGa)
